Screen size: about 47,000 compounds; about 200 (0.43%) were called active. Not shown: some 1% with an inconclusive outcome.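 The calls were made as follows: active = inhibition of aggregate fluorescence above about 70%, also judged a hit by eye on the cell image (limit read from the data, passing the limit was not always enough); inconclusive = no rule stated for this call; inactive = not judged a hit on image review.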 The list comes from a sample in which actives are over-represented; it also holds similar structures and randomly drawn compounds.

A short description of the assay: removal of polyQ htt aggregates in HeLa – imaging, HeLa Exon1htt(103Q)mCFP, confocal imaging, primary screen (AID 853).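 Also: cells exposed to compound for three days before fixation.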 The note with it: aggregate imaging, at 1.5 µM; fraction fluorescence in grains: measured here: aggregate grain fluorescence fraction, stronger effect = lower value; inhibition: stronger effect = higher value, zero = plate's median compound well.
Regarding `COc1ccc(C(=O)NCCc2ccc(S(N)(=O)=O)cc2)cc1OC`, the fraction fluorescence in grains was found to be 43.5 and the inhibition – broadly, the relative decrease from the control value, in per cent – was -18.4% (inactive).

Turning to `Cn1c(NC(=O)c2ccc3c(c2)OCO3)cc(=O)n(C)c1=O`, the fraction fluorescence in grains came out at 24.1 and the inhibition was 28.1% (inactive).

For the compound `CCOc1nc(NCCN2CCOCC2)nc(Nc2ccc(C)cc2)n1`, the fraction fluorescence in grains was determined as 42.7 and the inhibition is -6.3% (inactive).

For the compound `COc1ccccc1-c1nnc(SCC(=O)Nc2ccccc2)o1`, the fraction fluorescence in grains was determined as 4.28 and the inhibition is 73.5% (active).

As to `Cc1nnc(SCC(=O)N2CCN(c3ccccc3)CC2)n1-c1ccccc1`, the fraction fluorescence in grains stood at 45.5 and the inhibition is -15% (inactive).

Take `CCSc1nnc(NC(=O)Cc2ccccc2OC)s1`: the fraction fluorescence in grains is 52.6 and the inhibition is -25.1% (inactive).

Consider `CCN1C(=O)/C(=C2/Sc3ccc(OC)cc3N2C)SC1=Nc1ccc(C)cc1`, for which the fraction fluorescence in grains amounted to 17.9 and the inhibition was -1.7% (inactive).

Take `Cc1ccc(-c2cnc(NC(=O)CCC(=O)N(C)Cc3ccccc3)n2C)cc1`: the fraction fluorescence in grains turned out to be 44.1 and the inhibition was -11.1% (inactive).

`O=C(c1ccccn1)c1ncc(C(F)(F)F)cc1Cl`: the fraction fluorescence in grains worked out at 11.8 and the inhibition was 69.6% (inactive).

Take `COc1ccc(C(=O)Nc2nc(-c3ccc(OC)cc3)c(-c3ccc([N+](=O)[O-])cc3)s2)cc1`: the fraction fluorescence in grains came out at 21.2 and the inhibition was 47.9% (inactive).

Turning to `CCOc1ccc(N=Cc2c(O)n(-c3cccc(C)n3)c(=O)c3ccccc23)cc1`, the fraction fluorescence in grains was determined as 45.9 and the inhibition was -5.8% (inactive).

As to `Cc1nc(-c2ccccc2)sc1-c1nc(-c2ccccc2)ncc1S(=O)(=O)c1ccccc1`, the fraction fluorescence in grains worked out at 41.3 and the inhibition is 7.6% (inactive).

`CC(=O)c1cccc(NC(=O)c2ccncc2)c1`: the fraction fluorescence in grains was 33.8 and the inhibition is 20.4% (inactive).

On to `c1ccc(CSc2nnc(-c3ccco3)n2Cc2ccccc2)cc1`, for which the fraction fluorescence in grains came to 21.2 and the inhibition was -3.2% (inactive).

For the compound `CCC(=O)c1ccc(OCC(O)CN2CCN(c3cccc(C(F)(F)F)c3)CC2)cc1` (stereo unspecified), the fraction fluorescence in grains was 27.8 and the inhibition is -52.7% (inactive).

For `Cc1ccc(S(=O)(=O)N2CC(=O)Nc3ccccc32)cc1C`, the fraction fluorescence in grains amounted to 33.9 and the inhibition was 11.1% (inactive).

Consider `CCOC(=O)Cc1csc(NC(=O)CSc2nnc(-c3cccnc3)n2Cc2ccco2)n1`, for which the fraction fluorescence in grains was 20.9 and the inhibition was -18.9% (inactive).

With `COc1nc(-c2ccc(Cl)cc2)ccc1-c1noc(-c2cccs2)n1`, the fraction fluorescence in grains is 28.7 and the inhibition was 4.7% (inactive).

On to `CCN(CC)CCNc1ccc(Cl)cc1[N+](=O)[O-]`, for which the fraction fluorescence in grains worked out at 50.4 and the inhibition was -31% (inactive).

As to `Cc1cc(C)c2c(-n3cccc3)c(NC(=O)OCc3ccccc3)sc2n1`, the fraction fluorescence in grains was determined as 37.4 and the inhibition was -74.7% (inactive).

Regarding `ONC(=Nc1ccc(Cl)cc1)c1ccccc1Cl`, the fraction fluorescence in grains came out at 37.5 and the inhibition was 2.4% (inactive).

With `O=C(CN1CCOCC1)Nc1c(-c2ccccc2)c2cc(Br)ccc2[nH]c1=O`, the fraction fluorescence in grains was found to be 37.2 and the inhibition is 15.7% (inactive).

In the case of `CCS(=O)(=O)n1nc(-c2ccccc2)nc1SCc1ccccc1`, the fraction fluorescence in grains was determined as 24.1 and the inhibition is -44.5% (inactive).

On to `Cc1sc2nc(SCC(N)=O)n(C)c(=O)c2c1C`, for which the fraction fluorescence in grains was 18.7 and the inhibition is -1.9% (inactive).

As for `COC(=O)c1nc2ccccc2s1`, the fraction fluorescence in grains is 22.8 and the inhibition was -27.8% (inactive).

With `O=C(CSc1nnc(-c2cccnc2)n1CCc1ccccc1)NCc1ccccc1`, the fraction fluorescence in grains was determined as 34.5 and the inhibition was -83.7% (inactive).

In the case of `C/C(=C\C(=O)c1ccc(Br)cc1)N1CCCCC1`, the fraction fluorescence in grains came to 28.4 and the inhibition is 28.3% (inactive).

On to `Cc1ccc(CCN2CC(C(=O)O)CC2=O)cc1` (stereo unspecified), for which the fraction fluorescence in grains stood at 14.7 and the inhibition was 30.2% (inactive).

Take `Cc1cc(C)cc(OCc2nnc(SCC(=O)Nc3ccccc3)o2)c1`: the fraction fluorescence in grains is 15 and the inhibition is 15.8% (inactive).

With `CNc1nc(SC)nc(N(C#N)CC(=O)OC)n1`, the fraction fluorescence in grains was 30.5 and the inhibition is -71% (inactive).

On to `CCOC(=O)C1CCN(Cc2coc3ccc(Cl)cc3c2=O)CC1`, for which the fraction fluorescence in grains worked out at 22.3 and the inhibition was -15.2% (inactive).

For `CCOC(=O)Cn1c2c(c(-c3ccccc3OC)cc1=O)CCCC2`, the fraction fluorescence in grains stood at 9.78 and the inhibition is 75.9% (active).

As to `O=C(NCCCNCc1ccccc1)c1ccc(/C=N/O)nc1`, the fraction fluorescence in grains turned out to be 39.1 and the inhibition is 3.6% (inactive).

As for `C#CCSc1nnc(-c2sc3ccccc3c2Cl)o1`, the fraction fluorescence in grains was determined as 52.1 and the inhibition was -34.1% (inactive).

Turning to `Cc1nn(Cc2ccc(C(=O)N3N=C(C(F)F)CC3(O)C(F)F)cc2)c(C)c1[N+](=O)[O-]` (stereo unspecified), the fraction fluorescence in grains was determined as 62.5 and the inhibition is -61% (inactive).

Regarding `CCCCNC(=O)OC(C)CNC(=O)OC` (stereo unspecified), the fraction fluorescence in grains is 23.8 and the inhibition is 25% (inactive).

Consider `CC(C)(C)C(=O)Cn1c(NCCO)nc2ccccc21`, for which the fraction fluorescence in grains was 13.3 and the inhibition was 30.8% (inactive).

For `CC(=O)Nc1ccccc1C(=O)C(=O)Nc1ccc(F)cc1`, the fraction fluorescence in grains turned out to be 57.6 and the inhibition is -48.2% (inactive).

In the case of `CC1=C(C(N)=O)C(c2sccc2C)n2nnnc2N1` (stereo unspecified), the fraction fluorescence in grains is 60.2 and the inhibition was -59.3% (inactive).

On to `CCC(c1nnnn1Cc1ccco1)N(Cc1cc2cc(OC)ccc2[nH]c1=O)C1CCCCC1` (stereo unspecified), for which the fraction fluorescence in grains turned out to be 12.1 and the inhibition is 36.8% (inactive).

Consider `COCCOC(=O)C1=C(C)NC(=O)NC1c1ccc(Cl)cc1` (stereo unspecified), for which the fraction fluorescence in grains stood at 28.5 and the inhibition was 33.5% (inactive).

Consider `Cc1ccc(NC(=O)CSCC(=O)N2CCOCC2)cc1`, for which the fraction fluorescence in grains was 29.1 and the inhibition is -41.8% (inactive).

In the case of `NC1=NC(=O)C2(COC(c3ccccc3Cl)OC2)S1` (stereo unspecified), the fraction fluorescence in grains amounted to 13.6 and the inhibition was 19.2% (inactive).

(Values after PubChem BioAssay AID853 (Columbia University Molecular Screening Center, 2007).)
